Test results as given in PubChem BioAssay (NCI).
About 83,000 compounds went through this panel and 20% of them were active in at least one assay; those are over-represented in the sample as a whole.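 Activity criterion: percent growth below 10, measured after cells in 96-well plates were exposed to a single compound concentration for 48 hours.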 Values without a mark were called inactive. The source made the active and inactive calls.

Columns and labels:
Test in all cases: NCI-60 one-dose screen, 48 h (100 = growth as untreated, 0 = no growth, -100 = all killed)
[1] = tested on: HCT-15 colon; details: 10 µM unless noted
[2] = tested on: HT29 colon; details: 10 µM unless noted
[3] = tested on: SNB-75 CNS; details: 10 µM unless noted
[4] = tested on: SNB-19 CNS; details: 10 µM unless noted
[5] = tested on: U251 CNS; details: 10 µM unless noted
[6] = tested on: PC-3 prostate; details: 10 µM unless noted
[7] = tested on: SK-MEL-5 melanoma; details: 10 µM unless noted
[8] = tested on: UACC-62 melanoma; details: 10 µM unless noted
[9] = tested on: LOX IMVI melanoma; details: 10 µM unless noted
[10] = tested on: SK-MEL-28 melanoma; details: 10 µM unless noted
[11] = tested on: SK-MEL-2 melanoma; details: 10 µM unless noted
[12] = tested on: EKVX NSCLC; details: 10 µM unless noted
[13] = tested on: SN12C renal; details: 10 µM unless noted
[14] = tested on: UO-31 renal; details: 10 µM unless noted
[15] = tested on: ACHN renal; details: 10 µM unless noted
[16] = tested on: CAKI-1 renal; details: 10 µM
[17] = tested on: A498 renal; details: 10 µM unless noted
[18] = tested on: CCRF-CEM leukemia; details: 10 µM unless noted
[19] = tested on: MOLT-4 leukemia; details: 10 µM unless noted

| SMILES | growth [1] | growth [2] | growth [3] | growth [4] [%] | growth [5] | growth [6] | growth [7] | growth [8] | growth [9] | growth [10] | growth [11] | growth [12] | growth [13] [%] | growth [14] | growth [15] | growth [16] | growth [17] | growth [18] | growth [19] |
| --- | --- | --- | --- | --- | --- | --- | --- | --- | --- | --- | --- | --- | --- | --- | --- | --- | --- | --- | --- |
| O=S(=O)(Nc1cccc2cc(OS(=O)(=O)c3ccccc3)ccc12)c1ccccc1 | 34.4% | 19.2% | 49.6% | 78.2 | 48.5% | 59% | 53.4% | 61% | 55.4% | 66.4% | 66.9% | 64% | 70.1 | 59.7% | 85.1% | 71.4% | 48.6% | 61.9% | 43.3% |
| O=C(Nc1ccc(-n2ccc3c(NC(=O)c4ccccc4)nccc32)cc1)c1cccc(C(F)(F)F)c1 | 14.1% | 2.7% (active) | 43.9% | 37.4 | 17.7% | 40.4% | 16.5% | 35.4% | 6.29% (active) | 48.1% | 46.1% | 52.7% | 39.8 | 23.7% | 33.4% | 19.4% | 39% | 22.1% | 18.6% |
| CC1OC(n2c3ccccc3c3c4c(c5c6ccccc6[nH]c5c32)C(=O)N(CCN[C@@H]2CCC[C@H]2N)C4=O)CC(O)C1O (stereo not given in full) | 70.2% | 0.0923% (active) | 12.5% | 14.8 | 7.39% (active) | 9.72% (active) | -48.6% (active) | 17.9% | 0.411% (active) | 45.3% | 47.1% | 23.3% | 13.7 | 63.3% | 25% | 78.6% | 48.3% | 13.2% | 2.71% (active) |
| CCC(CC(C)C)Nc1ccc(NC(CC)CC(C)C)cc1 (stereo not given) | 92% | 88.8% | 96.8% | 97.8 | 75.3% | -11.1% (active) | 95.4% | 89.3% | 83.4% | 108% | 86.4% | 81.4% | 96.3 | 93% | 95.3% | 99.1% | 94.1% | 10.4% | 34.5% |
| O=C(Nc1cccc(-n2ccc3c(NC(=O)c4ccccc4)nccc32)c1)Nc1ccc(Cl)c(C(F)(F)F)c1 | 10.6% | -38.9% (active) | 54.7% | 24.8 | 9.27% (active) | 20.4% | -35.5% (active) | 20.9% | 11.8% | 44.5% | -5.89% (active) | 32.8% | 19.2 | 27.8% | 13.1% | 7.43% (active) | -3.31% (active) | 4.74% (active) | 12.8% |
| CC(C)(C)OC(=O)NCc1cccc(N=C=S)c1 | 38.9% | 37.6% | 40.7% | 77.1 | 58.3% | 51.2% | 49.2% | 14.2% | 24.4% | 23.1% | 41.9% | 71.6% | 69.6 | 49.2% | 61.5% |  | -11.6% (active) | 3.13% (active) | -24.6% (active) |
| Nc1ncnc2c1c(-c1ccc(Oc3ccccc3)cc1)nn2C[C@H]1SSC[C@H]1O | 26.6% | -59.1% (active) | 3.26% (active) | 45.9 | 21.1% | 50.7% | -92.5% (active) | -48.8% (active) | -57.7% (active) | -16.3% (active) | -75.1% (active) | 6.97% (active) | 20.7 | -3.37% (active) | 10.3% |  | 18.9% |  | -2.47% (active) |
| CCC1(C(N)=O)CC2C=CC1CC2 (stereo not given) | 109% | 106% | 95.9% | 90.2 | 110% | 103% | 98.7% | 104% | 96.2% | 125% | 124% | 115% | 118 | 90.8% | 107% | 96.6% |  | 127% | 111% |
| COc1ccc(C(=O)NC(=O)Nc2ccc3c(c2)NC(=O)/C3=C\c2[nH]c(C)c(CCC(=O)O)c2C)c(F)c1 | 39.6% | 55.6% | 44.2% | 27 | 0.371% (active) | 30.2% | 25.2% | 25.7% | 26.9% | 31.1% | -0.585% (active) | 73.1% | 39.7 | 55.6% | 67% |  | -0.45% (active) | 12.2% | 54.6% |
| COc1ccc(OCC(O)CN2CCN(c3ccc(Cl)cc3)CC2)cc1 (stereo not given) | 105% | 98.5% | 84.7% | 85.7 | 94.5% | 104% | 84.3% | 84.9% | 91.4% | 114% | 135% | 97.4% | 105 | 76% |  | 79.9% | 82.8% | 113% | 107% |
| Nc1ncc(-c2ccc3ncnc(Nc4cncc(Cl)c4)c3c2)cn1 | 73.2% | 68.6% | 31.4% | 76.7 | 73.3% | 48.8% | 66.4% | 56.9% | 61.5% | 69.5% | 66.4% | 33% | 69.8 | 41.9% | 41.6% |  | 0.263% (active) | 84.5% | 77.8% |
| CCc1ccc(C2=C/C(=C/c3ccc(Cl)cc3)C(=O)N2CCc2ccc(S(N)(=O)=O)cc2)cc1 | 17.7% | 6.46% (active) | 52.5% | 54.6 | 25.1% | 11.5% | 41.4% | 31.2% | 24.3% | 38.2% | -12.5% (active) | 29.7% | 29 | 16.5% | 14.9% |  | 33.1% | 15% | -1.62% (active) |
| CS(=O)(=O)Nc1cccc(-c2ccc3ncnc(Nc4ccc(F)c(Cl)c4)c3c2)c1 | 1% (active) | 1.71% (active) | 32.8% | 47.4 | 18.2% | 12.3% | 21.4% | 28.2% | -35.4% (active) | 44.9% | -4.95% (active) | 7.22% (active) | 44.2 | 21.1% | 22.3% |  | -25.7% (active) | 19.1% | 0.953% (active) |
| Nc1ncnc2c1ccn2-c1cccc(NC(=O)c2cccc(C(F)(F)F)c2)c1 | 41.7% | 58.4% | 67% | 88.4 | 44.9% | 51.7% | 41.1% | 77.3% | 62.2% | 85.1% | 80.6% | 66.6% | 88.4 | 86.4% | 64.1% | 69.7% | 82.9% | 51.3% | 52.3% |
| O=c1c2ccccc2sc2c(NCCCNCCO)nc3ccccc3c12 | 13.7% | -47.3% (active) | 35.3% | 63.7 | 21.3% | 22.1% | -64.7% (active) | -17.8% (active) | -87.4% (active) | -18.1% (active) | -35.6% (active) | 55.6% | 44.8 | 28.9% | -7.87% (active) |  | 16.4% | -6.25% (active) | -20.4% (active) |
